Sampled rows, rich in hits. Any-hit rate of the full collection: about 3.5%.
FBW7 act: human FBW7 E3 ligase activation, primary screen; AlphaScreen FBW7–phospho-cyclin E peptide binding, activator screen; normalized activity (activation), % at 26.1 µM; 0.13% of 650,000 active; AID 1259310; in the data active = normalized activity above about 1.9%;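 also: purified mutant Fbw7 with reduced substrate affinity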
MITF primary: human MITF inhibition, primary screen; O75030; AlphaScreen MITF homodimerization, bead proximity signal; inhibition, % at 2.6 µM; 0.91% of 650,000 active; in the data active = inhibition above about 50%;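 also: 0% = vehicle wells with protein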
GPR151 activ: activators of human GPR151; 1% of 650,000 active; PathHunter beta-arrestin GPR151 cells, luminescence; Q8TDV0; activation, % at 11.2 µM; in the data active = activation above about 4.9%;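 also: 0% = median of compound wells and 100% = cells with positive control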
Target sequence (Q8TDV0 whole entry, looked up): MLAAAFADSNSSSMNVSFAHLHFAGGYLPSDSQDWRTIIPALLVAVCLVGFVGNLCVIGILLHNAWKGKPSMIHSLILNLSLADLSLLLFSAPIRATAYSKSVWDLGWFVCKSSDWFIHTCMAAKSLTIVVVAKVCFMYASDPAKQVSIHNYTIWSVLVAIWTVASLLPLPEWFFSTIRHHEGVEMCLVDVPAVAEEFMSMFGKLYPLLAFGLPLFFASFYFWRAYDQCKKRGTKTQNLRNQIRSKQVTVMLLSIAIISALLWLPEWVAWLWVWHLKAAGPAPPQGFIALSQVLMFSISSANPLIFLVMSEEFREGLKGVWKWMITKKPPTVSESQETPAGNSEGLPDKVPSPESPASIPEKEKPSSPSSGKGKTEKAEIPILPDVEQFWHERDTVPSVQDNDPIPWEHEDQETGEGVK
TEAD-YAP inh: TEAD-YAP interaction inhibition | HEK-TIYL cells, TEAD-Gal4/YAP UAS-luciferase luminescence | inhibition, % at 9.12 µM | 1.4% of 640,000 active; in the data active = inhibition above about 32%;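 also: 0% = median of test compound wells and 100% = reference inhibitor wells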
An asterisk follows results filed as active.

SMILES	FBW7 act	MITF primary	GPR151 activ	TEAD-YAP inh
COc1cccc(/C=N/Nc2ncccc2[N+](=O)[O-])c1O	-1	26	-10	98*
Cc1nnc(N/N=C/c2c(O)ccc3ccccc23)[nH]c1=O	0	-18	0	89*
CCN(Cc1ccccc1)S(=O)(=O)c1cc(C(=O)Nc2ccc(F)c(F)c2)ccc1F	0	11	1	59*
O=[N+]([O-])CC(c1ccccc1)c1c[nH]c2ccccc12 (stereo not given)	0	0	0	46*
CC(O)c1ccc(Nc2nccc(-c3cccc(NS(C)(=O)=O)c3)n2)cc1 (stereo not given)	1	12	1	77*
CCN(CC)c1ncnc2sc(C(=O)Nc3ccc(F)cc3)c(C)c12	0	-8	1	-4
CC(C)[C@H]1NC(=O)[C@H]2CN(C(=O)Oc3ccc(F)cc3)CCN2C1=O	0	10	3	1
O=c1c2cccc3c2c(nn1CCN1CCCCC1)-c1ccccc1-3	0	18	0	80*
Oc1ccc(/C=N/N/C(=N/c2ccccn2)c2ccccn2)c(O)c1	-2	45	-4	59*
CCC(CO)NC(=O)c1ccc(C)c(S(=O)(=O)N2CCOCC2)c1 (stereo not given)	0	8	-3	9
N#CC1=C(N)OC2=C(CCC/C2=C/c2ccoc2)C1c1ccoc1 (stereo not given)	0	58*	2	-12
O=C(Nc1ccc(Br)cc1)c1ccc(Cl)c([N+](=O)[O-])c1	0	-12	5	3
COc1ccc(-c2nc(NCCO)c3ncn(-c4ccsc4)c3n2)cc1	0	3	1	61*
COc1ccc(Cl)cc1NS(=O)(=O)c1ccc(OC)c(C)c1C	0	9	0	42*
CC(C)NS(=O)(=O)c1ccc2c(c1)OCC(=O)N2CC(=O)NC1CCCCC1	0	-9	-3	-6
CCC(C)OC(=O)C1=C(C)NC2=C(C(=O)CC(c3ccc(Cl)cc3)C2)C1c1cccc(Cl)c1 (stereo not given)	1.9*	11	1	6
O=C(NC1CCCc2ccccc21)c1ccc2c(c1)NC(=O)C(CS(=O)(=O)Cc1ccc(F)cc1)N2 (stereo not given)	0	-6	2	2
CCc1nc2ccccc2n1CC(C)C	0	5	2	8
CC(CCc1ccccc1)NC(=O)CN(C)S(=O)(=O)c1ccc(Cl)c([N+](=O)[O-])c1 (stereo not given)	0	-1	0	11
CCOc1ccc(NC(=O)C(=O)NCN(C(=O)CCl)c2ccccc2)cc1	0	18	-1	47*
COc1cccc(C(=O)Nc2cccc(-c3cn4c(C)csc4n3)c2)c1	0	3	-1	-13
Cc1cc2c(cc3c(=O)n(CC(=O)N4CCCC(C)C4)nc(C)n32)s1 (stereo not given)	0	17	0	2
O=C(Nc1cc(C(=O)Nc2ccc(S(=O)(=O)O)cc2S(=O)(=O)O)cc(C(=O)Nc2ccc(S(=O)(=O)O)cc2S(=O)(=O)O)c1)Nc1cc(C(=O)Nc2ccc(S(=O)(=O)O)cc2S(=O)(=O)O)cc(C(=O)Nc2ccc(S(=O)(=O)O)cc2S(=O)(=O)O)c1	0	24	-2	-9
CC(=O)c1cccc(-c2ccc(Nc3cccc(N(C)C)c3)nc2)c1	-1	6	1	-57
O=C(COc1ccc(Cl)cc1Cl)Nc1ccc(O)cc1	0	-3	1	32*
SMILES	FBW7 act	MITF primary	GPR151 activ	TEAD-YAP inh
COc1ccc(/C=N/Nc2ncccc2[N+](=O)[O-])c(OC)c1	-1	13	-9	69*
O=C(Nc1c2c(nn1-c1ccc(F)cc1)CSC2)c1ccc(Br)o1	0	6	2	11
Clc1ccccc1N1CCN(Cc2ccco2)CC1	0	2	0	0
O=C(Nc1ccc(N2CCOCC2)cc1)c1cccc(-n2cc(-c3nc4ccccc4o3)cn2)c1	2.4*	-5	-1	-6
Cc1ccc2oc(-c3ccc(N)cc3)nc2c1	0	5	-7	69*
CCCCCCN1C2=NCCCN2c2ccccc21	1	8	-1	36*
O=C(N/N=C/c1cc(Cl)cc(Cl)c1O)c1ccncc1	0	96*	-1	32*
COc1cccc(/C=N/NC(=O)CSc2cc(C)nc3c(C)cccc23)c1O	0	8	1	32*
COc1cccc(C2=CC(c3cc(OC)c(OC)c(OC)c3)n3ncnc3N2)c1 (stereo not given)	0	10	0	68*
CCOc1ccccc1N1CC(O)=C(c2nc3ccccc3[nH]2)C1=N	0	8	0	54*
CCC(=O)NC(c1ccc2c(c1)OCO2)c1cc([N+](=O)[O-])c2cccnc2c1O (stereo not given)	-1	63*	-1	-14
CC(C)c1nccn1CCC(=O)N1CCCC1c1nc2ccccc2[nH]1 (stereo not given)	0	-9	-1	-67
C=CCn1c(SCC(=O)Nc2ccccc2)nnc1-c1ccccc1O	0	-4	-1	33*
O=S(=O)(N/N=C1\CC(c2ccccc2)Oc2ccccc21)c1ccccc1 (stereo not given)	2.7*	-13	2	16
CCC(=O)Nc1ccc(-c2nc3ccccc3s2)cc1	0	20	-8	84*
O=C1CC(C(=O)Nc2ccc(Cl)cn2)c2ccccc21 (stereo not given)	0	4	0	-16
O=C(Cc1ccc(F)cc1)N1CCC2(CC1)OCc1cc(Br)ccc1O2	0	-12	-1	4
Fc1ccccc1N=c1oc2ccccc2cc1-c1nc2ccccc2[nH]1	0	-13	-10	40*
O=C(Nc1cccc(OC(=O)c2cc(S(=O)(=O)N3CCOCC3)ccc2Cl)c1)c1ccco1	0	8	-1	12
CC(=O)c1ccc2c(c1)[nH]c1cc(C(C)=O)ccc12	0	10	0	46*
CC(=O)Nc1ccc(NC(=O)c2csc(-c3ccc(C(=O)NC4CC4)cc3)n2)cc1	0	7	0	1
O=C(Nc1nc(-c2cc(Cl)sc2Cl)cs1)c1ccc([N+](=O)[O-])s1	0	0	-1	67*
CCOC(=O)c1cc2cc3ccc(OC)cc3nc2o1	0	-7	-7	-30
O=C(Nc1ccccc1O)c1cc(S(=O)(=O)Nc2ccccc2O)c(Cl)cc1Cl	0	-1	3	0
Cc1cc(C)c(C(=O)N2CCC3(CC2)CC3C(=O)NCCC2=CCCCC2)[nH]1 (stereo not given)	0	1	-1	0
SMILES	FBW7 act	MITF primary	GPR151 activ	TEAD-YAP inh
CN(C)c1ccc(/C=N/NC(=O)c2[nH]ncc2Br)cc1	0	-2	-8	32*
COc1cc(N)c(-c2nc3ccccc3[nH]2)cc1OC	1	16	-7	46*
CCN1CCN(Cc2ccc(NC(=O)Nc3ccc(OC)cc3)cc2)CC1	1	22	3	-33
Cc1cc(NC(=O)c2cccc3nccnc23)ccc1-n1cnnn1	0	-8	0	-14
O=C(O)C1CCCCC1C(=O)Nc1ccc2c(c1)OCCO2 (stereo not given)	0	19	-1	62*
CC1(C)S[C@@H]2[C@H](NC(=O)[C@H](C(=O)O)c3cccs3)C(=O)N2[C@H]1C(=O)O	0	-17	1	-3
Cc1ccn2cc(CSC(=S)N3CCOCC3)nc2c1	0	-7	-1	-27
CC1=NOC(=O)/C1=C/c1ccccc1OS(=O)(=O)c1ccc(C)cc1	0	70*	0	5
CCCCc1ccc(N/C(N)=N/c2nc(C)cc(C)n2)cc1	0	7	2	54*
N#CC1=C(N)Oc2ccc3ccccc3c2C1c1cccnc1 (stereo not given)	0	-3	1	57*
COc1ccc(Cn2nnnc2C(CC(C)C)N2CCN(C)CC2)cc1 (stereo not given)	0	10	3	8
